This passage reports binding signal results from paper PMC7862700, “An all-to-all approach to the identification of sequence-specific readers for epigenetic DNA modifications on cytosine”.

Common to all, as to assay: DAPPL (digital affinity profiling via proximity ligation, sequencing); 10 mM Tris-HCl pH 7.5, 50 mM NaCl, 1 mM DTT, 4% glycerol, room temperature, 30 min; GST-TFs on glutathione beads, 16-mer random dsDNA library, 0.1% formaldehyde crosslink after washing; high values mean tight binding
Experiment [1] addresses T1, FLI1 (Homo sapiens, UniProt Q01543 1-452).
T1 sequence: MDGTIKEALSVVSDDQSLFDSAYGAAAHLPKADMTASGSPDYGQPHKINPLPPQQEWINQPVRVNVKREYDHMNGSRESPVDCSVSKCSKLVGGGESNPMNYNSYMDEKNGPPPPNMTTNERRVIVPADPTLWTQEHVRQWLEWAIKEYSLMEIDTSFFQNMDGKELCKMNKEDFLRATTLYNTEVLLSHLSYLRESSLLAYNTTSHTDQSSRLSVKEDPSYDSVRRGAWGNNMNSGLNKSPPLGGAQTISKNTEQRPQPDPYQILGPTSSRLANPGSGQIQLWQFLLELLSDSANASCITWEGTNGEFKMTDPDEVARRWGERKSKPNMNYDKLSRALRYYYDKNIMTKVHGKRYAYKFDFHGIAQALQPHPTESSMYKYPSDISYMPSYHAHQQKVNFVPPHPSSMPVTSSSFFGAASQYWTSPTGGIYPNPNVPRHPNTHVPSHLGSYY
The note with it: protein: recombinant; tags: N-terminal GST; dsDNA, one strand shown. The gist of the method: (§1)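 Beads coated with glutathione captured GST-fused human transcription factors that had been expressed in yeast, and the factors were then given DNA barcodes and pooled with a tag-only sample. The pools were incubated with 200 nmole of a random double-stranded 16-mer DNA library in Tris/NaCl/DTT/glycerol buffer for 30 min at room temperature, washed, crosslinked with 0.1% formaldehyde and proximity-ligated with BsaI/T4 ligase at 37 °C for 1 h. PCR amplification and Illumina NextSeq500 sequencing came last. Binding signal is each hexamer's read frequency for a factor divided by its frequency for the tag-only sample.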

Experiment [2] addresses T2, GABPA (Homo sapiens, UniProt Q06546 1-454).
T2 sequence: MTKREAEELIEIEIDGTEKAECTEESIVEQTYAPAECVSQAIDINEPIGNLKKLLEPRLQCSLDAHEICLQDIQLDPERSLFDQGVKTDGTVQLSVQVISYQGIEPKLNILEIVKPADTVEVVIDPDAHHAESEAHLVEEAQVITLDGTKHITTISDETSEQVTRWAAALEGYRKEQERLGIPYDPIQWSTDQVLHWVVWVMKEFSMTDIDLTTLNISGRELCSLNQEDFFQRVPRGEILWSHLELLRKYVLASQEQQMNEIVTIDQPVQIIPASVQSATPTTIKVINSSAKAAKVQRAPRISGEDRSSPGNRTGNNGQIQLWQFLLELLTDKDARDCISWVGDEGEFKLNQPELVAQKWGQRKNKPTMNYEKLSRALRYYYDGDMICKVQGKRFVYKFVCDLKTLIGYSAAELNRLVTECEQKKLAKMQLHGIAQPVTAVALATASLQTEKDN
Particulars: protein: recombinant; tags: N-terminal GST; dsDNA, one strand shown. The gist of the method: as §1

The target of experiment [3] is T3, ERG (Homo sapiens, UniProt P11308 1-479).
T3 sequence: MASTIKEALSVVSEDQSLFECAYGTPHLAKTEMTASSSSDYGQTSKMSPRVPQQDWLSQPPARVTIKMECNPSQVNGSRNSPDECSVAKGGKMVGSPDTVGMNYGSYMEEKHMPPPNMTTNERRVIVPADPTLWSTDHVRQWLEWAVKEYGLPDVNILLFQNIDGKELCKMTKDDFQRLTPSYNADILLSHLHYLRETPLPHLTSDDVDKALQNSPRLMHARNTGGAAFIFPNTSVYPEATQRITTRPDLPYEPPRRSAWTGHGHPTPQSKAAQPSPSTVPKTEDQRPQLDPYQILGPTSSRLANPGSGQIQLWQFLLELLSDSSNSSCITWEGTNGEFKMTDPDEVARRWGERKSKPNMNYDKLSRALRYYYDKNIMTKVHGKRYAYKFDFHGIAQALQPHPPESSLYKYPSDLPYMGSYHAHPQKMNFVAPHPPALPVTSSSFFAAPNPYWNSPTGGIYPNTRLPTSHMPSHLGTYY
The note with it: protein: recombinant; tags: N-terminal GST; dsDNA, one strand shown. The procedure, abridged: as §1

The target in experiment [4] is ELF1 (Homo sapiens, UniProt P32519 1-619). Particulars: protein: recombinant; tags: N-terminal GST; dsDNA, one strand shown. The procedure, abridged: as §1
ELF1, sequence (P32519 whole entry): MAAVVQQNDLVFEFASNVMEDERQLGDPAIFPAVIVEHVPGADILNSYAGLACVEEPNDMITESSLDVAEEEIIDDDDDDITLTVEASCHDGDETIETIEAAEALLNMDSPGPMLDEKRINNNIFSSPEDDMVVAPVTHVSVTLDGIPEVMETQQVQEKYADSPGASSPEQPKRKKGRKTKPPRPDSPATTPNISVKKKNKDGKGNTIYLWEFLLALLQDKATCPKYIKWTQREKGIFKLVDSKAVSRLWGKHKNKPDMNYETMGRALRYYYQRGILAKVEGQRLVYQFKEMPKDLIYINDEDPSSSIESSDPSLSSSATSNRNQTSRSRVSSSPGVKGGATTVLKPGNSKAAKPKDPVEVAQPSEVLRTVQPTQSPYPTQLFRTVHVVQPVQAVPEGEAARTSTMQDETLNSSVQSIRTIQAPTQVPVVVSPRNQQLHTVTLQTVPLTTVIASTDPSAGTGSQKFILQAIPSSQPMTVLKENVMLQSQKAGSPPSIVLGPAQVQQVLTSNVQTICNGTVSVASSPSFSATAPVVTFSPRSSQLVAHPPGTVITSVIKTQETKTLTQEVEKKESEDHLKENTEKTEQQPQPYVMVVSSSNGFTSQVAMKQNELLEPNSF
In experiment [5] the target is SPI1 (Homo sapiens, UniProt P17947 1-270). Particulars: protein: recombinant; tags: N-terminal GST; dsDNA, one strand shown. The gist of the method: as §1
Experiment [6] addresses SPIB (Homo sapiens, UniProt Q01892 1-262). Particulars: protein: recombinant; tags: N-terminal GST; dsDNA, one strand shown. The procedure, abridged:
as §1

Experiment [7] addresses T4, ELK3 (Homo sapiens, UniProt P41970 1-407).
T4 sequence: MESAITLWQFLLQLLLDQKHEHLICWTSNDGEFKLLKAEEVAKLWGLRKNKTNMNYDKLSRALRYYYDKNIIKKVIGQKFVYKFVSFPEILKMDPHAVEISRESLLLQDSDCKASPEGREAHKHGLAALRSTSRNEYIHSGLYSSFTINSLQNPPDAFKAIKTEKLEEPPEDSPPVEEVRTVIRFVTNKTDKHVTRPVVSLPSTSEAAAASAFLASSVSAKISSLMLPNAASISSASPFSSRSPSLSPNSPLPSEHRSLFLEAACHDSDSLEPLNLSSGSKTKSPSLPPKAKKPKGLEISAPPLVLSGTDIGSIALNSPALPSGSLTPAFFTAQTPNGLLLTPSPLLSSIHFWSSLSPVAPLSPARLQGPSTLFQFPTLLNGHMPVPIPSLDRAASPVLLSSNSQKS
Particulars: protein: recombinant; tags: N-terminal GST; dsDNA, one strand shown. The procedure, abridged: as §1

Experiment [8] deals with T5, FEV (Homo sapiens, UniProt Q99581 1-238).
T5 sequence: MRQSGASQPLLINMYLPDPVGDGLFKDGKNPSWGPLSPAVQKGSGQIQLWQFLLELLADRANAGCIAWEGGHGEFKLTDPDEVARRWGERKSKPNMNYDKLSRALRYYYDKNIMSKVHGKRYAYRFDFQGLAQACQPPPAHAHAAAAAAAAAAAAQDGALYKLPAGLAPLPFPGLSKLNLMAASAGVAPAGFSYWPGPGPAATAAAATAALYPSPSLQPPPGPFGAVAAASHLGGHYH
The note with it: protein: recombinant; tags: N-terminal GST; dsDNA, one strand shown. The procedure, abridged:
as §1

The target in experiment [9] is ETV5 (Homo sapiens, UniProt P41161 1-510). The note with it: protein: recombinant; tags: N-terminal GST; dsDNA, one strand shown. The procedure, abridged: as §1
ETV5, sequence (P41161 whole entry): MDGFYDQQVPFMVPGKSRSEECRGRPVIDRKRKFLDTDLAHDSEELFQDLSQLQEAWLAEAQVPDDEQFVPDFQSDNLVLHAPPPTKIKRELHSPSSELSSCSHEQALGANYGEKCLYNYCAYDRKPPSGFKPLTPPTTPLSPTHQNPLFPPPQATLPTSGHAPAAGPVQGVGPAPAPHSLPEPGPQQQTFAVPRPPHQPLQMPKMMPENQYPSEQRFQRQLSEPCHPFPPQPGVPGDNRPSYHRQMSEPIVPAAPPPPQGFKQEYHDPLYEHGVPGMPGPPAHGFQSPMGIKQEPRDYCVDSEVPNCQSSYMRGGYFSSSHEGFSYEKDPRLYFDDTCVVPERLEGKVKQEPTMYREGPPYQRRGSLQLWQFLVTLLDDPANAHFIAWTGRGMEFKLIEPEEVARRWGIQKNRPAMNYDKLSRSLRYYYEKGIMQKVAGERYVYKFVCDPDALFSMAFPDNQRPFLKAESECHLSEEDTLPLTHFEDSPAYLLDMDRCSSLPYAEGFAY
In experiment [10] the target is HSF1 (Homo sapiens, UniProt Q00613 1-529). Particulars: protein: recombinant; tags: N-terminal GST; chain copies: 3; dsDNA, one strand shown. The procedure, abridged:
as §1

Experiment [11] addresses T6, SPIC (Homo sapiens, UniProt Q8N5J4 1-248).
T6 sequence: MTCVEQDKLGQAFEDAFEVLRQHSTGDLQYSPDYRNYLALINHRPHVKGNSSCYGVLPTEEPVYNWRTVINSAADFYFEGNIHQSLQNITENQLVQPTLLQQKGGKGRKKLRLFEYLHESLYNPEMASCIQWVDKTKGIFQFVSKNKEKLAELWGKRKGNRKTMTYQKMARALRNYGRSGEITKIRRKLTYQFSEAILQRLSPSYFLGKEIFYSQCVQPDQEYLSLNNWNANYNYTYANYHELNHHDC
The note with it: protein: recombinant; tags: N-terminal GST; dsDNA, one strand shown. The gist of the method: as §1

In experiment [12] the target is ELF4 (Homo sapiens, UniProt Q99607 1-663). The note with it: protein: recombinant; tags: N-terminal GST; dsDNA, one strand shown. The gist of the method:
as §1

Experiment [13] deals with T7, ELK4 (Homo sapiens, UniProt P28324-2 1-405).
T7 sequence: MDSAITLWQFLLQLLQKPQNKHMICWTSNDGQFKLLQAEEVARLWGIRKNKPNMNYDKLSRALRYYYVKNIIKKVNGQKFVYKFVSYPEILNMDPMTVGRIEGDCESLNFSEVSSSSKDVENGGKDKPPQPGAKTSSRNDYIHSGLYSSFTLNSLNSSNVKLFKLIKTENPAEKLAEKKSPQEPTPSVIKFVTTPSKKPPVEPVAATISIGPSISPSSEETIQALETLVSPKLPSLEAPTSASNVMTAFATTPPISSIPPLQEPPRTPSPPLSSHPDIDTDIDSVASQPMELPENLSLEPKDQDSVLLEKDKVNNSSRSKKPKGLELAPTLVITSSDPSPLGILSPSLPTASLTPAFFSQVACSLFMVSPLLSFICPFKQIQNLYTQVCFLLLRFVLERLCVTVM
The note with it: protein: recombinant; tags: N-terminal GST; dsDNA, one strand shown. The gist of the method: as §1

Experiment [14] has as its target T8, ETV2 (Homo sapiens, UniProt O00321 1-342).
T8 sequence: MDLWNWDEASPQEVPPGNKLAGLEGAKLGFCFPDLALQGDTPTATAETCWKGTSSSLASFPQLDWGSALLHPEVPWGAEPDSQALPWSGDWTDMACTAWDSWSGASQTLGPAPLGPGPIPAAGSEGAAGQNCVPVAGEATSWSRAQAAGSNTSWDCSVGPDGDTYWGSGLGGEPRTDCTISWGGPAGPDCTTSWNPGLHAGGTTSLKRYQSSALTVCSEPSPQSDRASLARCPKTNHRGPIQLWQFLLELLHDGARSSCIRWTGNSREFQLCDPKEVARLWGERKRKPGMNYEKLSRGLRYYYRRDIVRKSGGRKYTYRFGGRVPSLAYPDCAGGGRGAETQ
Particulars: protein: recombinant; tags: N-terminal GST; dsDNA, one strand shown. The procedure, abridged:
as §1

The target of experiment [15] is T9, ELF3 (Homo sapiens, UniProt P78545 1-371).
T9 sequence: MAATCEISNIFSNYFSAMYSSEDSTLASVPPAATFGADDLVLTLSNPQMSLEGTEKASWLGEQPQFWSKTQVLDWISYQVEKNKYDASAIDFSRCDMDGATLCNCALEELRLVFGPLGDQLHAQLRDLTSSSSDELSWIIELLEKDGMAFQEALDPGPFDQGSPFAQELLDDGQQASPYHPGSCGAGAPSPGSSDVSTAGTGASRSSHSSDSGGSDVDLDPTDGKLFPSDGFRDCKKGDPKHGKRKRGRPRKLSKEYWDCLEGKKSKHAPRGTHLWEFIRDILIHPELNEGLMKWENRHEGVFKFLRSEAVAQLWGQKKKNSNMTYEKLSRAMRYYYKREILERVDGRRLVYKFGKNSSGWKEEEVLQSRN
Particulars: protein: recombinant; tags: N-terminal GST; dsDNA, one strand shown. The procedure, abridged:
as §1

For experiment [16], the target named is CRX (Homo sapiens, UniProt O43186 1-299). The note with it: protein: recombinant; tags: N-terminal GST; dsDNA, one strand shown. The procedure, abridged:
as §1

HSF1, sequence (Q00613 whole entry): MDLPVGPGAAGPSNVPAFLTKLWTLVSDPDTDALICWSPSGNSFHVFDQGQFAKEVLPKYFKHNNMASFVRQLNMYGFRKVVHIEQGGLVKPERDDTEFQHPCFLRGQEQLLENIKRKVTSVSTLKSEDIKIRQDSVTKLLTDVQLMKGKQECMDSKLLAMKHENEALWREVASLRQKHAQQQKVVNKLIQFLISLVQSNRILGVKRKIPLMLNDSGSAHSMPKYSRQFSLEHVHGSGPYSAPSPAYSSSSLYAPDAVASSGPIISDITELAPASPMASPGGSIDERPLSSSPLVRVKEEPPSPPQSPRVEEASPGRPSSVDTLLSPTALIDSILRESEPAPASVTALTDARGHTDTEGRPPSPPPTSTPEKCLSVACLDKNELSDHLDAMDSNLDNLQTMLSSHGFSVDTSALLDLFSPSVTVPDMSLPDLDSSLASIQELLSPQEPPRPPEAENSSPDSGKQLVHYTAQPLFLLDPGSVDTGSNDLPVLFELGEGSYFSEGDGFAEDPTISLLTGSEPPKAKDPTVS
ELF4, sequence (Q99607 whole entry): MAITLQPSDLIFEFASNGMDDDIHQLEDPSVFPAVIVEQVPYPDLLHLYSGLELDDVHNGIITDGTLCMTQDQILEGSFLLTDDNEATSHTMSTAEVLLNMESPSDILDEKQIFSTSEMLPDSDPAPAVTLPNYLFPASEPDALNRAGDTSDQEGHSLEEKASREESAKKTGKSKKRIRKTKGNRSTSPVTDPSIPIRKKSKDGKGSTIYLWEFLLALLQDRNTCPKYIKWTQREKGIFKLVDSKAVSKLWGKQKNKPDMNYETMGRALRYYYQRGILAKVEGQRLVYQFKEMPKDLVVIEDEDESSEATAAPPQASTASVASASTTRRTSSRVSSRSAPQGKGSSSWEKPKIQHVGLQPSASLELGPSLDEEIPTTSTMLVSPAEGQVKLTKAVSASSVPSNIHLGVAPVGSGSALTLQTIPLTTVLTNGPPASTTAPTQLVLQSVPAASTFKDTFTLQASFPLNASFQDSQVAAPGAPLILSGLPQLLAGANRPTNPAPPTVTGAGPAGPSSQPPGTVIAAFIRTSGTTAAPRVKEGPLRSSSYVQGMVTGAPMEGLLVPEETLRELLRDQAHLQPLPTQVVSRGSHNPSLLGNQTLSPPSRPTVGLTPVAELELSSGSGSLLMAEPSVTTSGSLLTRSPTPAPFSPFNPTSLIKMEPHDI
SPIB, sequence (Q01892 whole entry): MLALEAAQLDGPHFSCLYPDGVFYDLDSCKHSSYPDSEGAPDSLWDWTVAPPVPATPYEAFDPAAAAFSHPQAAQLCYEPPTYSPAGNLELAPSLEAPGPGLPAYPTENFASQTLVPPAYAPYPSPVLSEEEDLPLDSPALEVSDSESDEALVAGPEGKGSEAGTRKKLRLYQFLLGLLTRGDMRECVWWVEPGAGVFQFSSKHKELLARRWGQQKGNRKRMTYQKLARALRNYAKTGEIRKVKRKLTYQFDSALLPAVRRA
CRX, sequence (O43186 whole entry): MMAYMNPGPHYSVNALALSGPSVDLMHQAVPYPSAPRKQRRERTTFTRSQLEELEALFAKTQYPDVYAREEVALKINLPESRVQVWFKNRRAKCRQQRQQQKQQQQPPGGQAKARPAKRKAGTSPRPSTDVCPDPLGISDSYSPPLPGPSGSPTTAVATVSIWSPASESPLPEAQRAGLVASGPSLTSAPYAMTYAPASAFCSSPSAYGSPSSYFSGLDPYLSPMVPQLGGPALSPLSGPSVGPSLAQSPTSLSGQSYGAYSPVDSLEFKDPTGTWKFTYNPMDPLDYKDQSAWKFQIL

Take TACTGG: the binding signal was 1.08 fold enrichment (6-mer frequency, TF over GST control) in [1]; 1.19 fold enrichment (6-mer frequency, TF over GST control) in [2]; 1.13 fold enrichment (6-mer frequency, TF over GST control) in experiment [3]; 1.13 fold enrichment (6-mer frequency, TF over GST control) in experiment [4]; 1.08 fold enrichment (6-mer frequency, TF over GST control) in experiment [5]; 1.05 fold enrichment (6-mer frequency, TF over GST control) in experiment [6]. Also, the binding signal in [7] is 1.07 fold enrichment (6-mer frequency, TF over GST control); in experiment [8] it was 1.01 fold enrichment (6-mer frequency, TF over GST control); in experiment [9], 1.1 fold enrichment (6-mer frequency, TF over GST control); in [10], 1.49 fold enrichment (6-mer frequency, TF over GST control); in experiment [11], 1.22 fold enrichment (6-mer frequency, TF over GST control); in [12], 1.19 fold enrichment (6-mer frequency, TF over GST control). Also, the binding signal in experiment [13] is 1.15 fold enrichment (6-mer frequency, TF over GST control); in [14], 1.3 fold enrichment (6-mer frequency, TF over GST control); in experiment [15], 1.17 fold enrichment (6-mer frequency, TF over GST control); in experiment [16], 1.35 fold enrichment (6-mer frequency, TF over GST control).
